From PubChem BioAssay (NCI) come the findings set out here.

Holding throughout (assay): NCI-60 one-dose screen, 48 h (100 = growth as untreated, 0 = no growth, -100 = all killed)
Details in all cases: 10 µM unless noted

For experiment [1], the system named is DU-145 prostate.
Experiment [2] relates to K-562 leukemia.
Experiment [3] concerns MALME-3M melanoma.
For experiment [4], the system named is MDA-MB-231 breast.
Experiment [5] deals with SF-268 CNS.
In experiment [6] the test system is SF-295 CNS.
The subject of experiment [7] is SF-539 CNS.
The test system of experiment [8] is UACC-257 melanoma.
The subject of experiment [9] is M14 melanoma.
Experiment [10] relates to HCT-15 colon.
Experiment [11] concerns HT29 colon.
Experiment [12] relates to SNB-75 CNS.
The test system of experiment [13] is SNB-19 CNS.
For experiment [14], the system named is PC-3 prostate.
Experiment [15] concerns SK-MEL-5 melanoma.
The subject of experiment [16] is UACC-62 melanoma.
For experiment [17], the system named is LOX IMVI melanoma.
The subject of experiment [18] is SK-MEL-28 melanoma.
Experiment [19] concerns U251 CNS.
The test system of experiment [20] is RXF 393 renal.

This is part of a sample that, as a whole, favours compounds with a hit. Of some 83,000 tested, about 20% had one in any assay.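 The endpoint reported here, percent growth, reads 100 for growth as untreated, 0 for no net growth and -100 for all cells dead.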 Unmarked numbers belong to inactive results. The source made the active and inactive calls. Rule for the calls: active = growth percent below 10; inactive = the rest.

Regarding `CCCCn1c(-c2cccc(OC)c2)nc2cc(OC)c(OC)cc2c1=O`, the growth in [1] is 93.4%; in experiment [2], 77.9%; in experiment [3], 252%; in experiment [4], 89.2%; in [5], 95.4%; in experiment [6], 99.5%. Moreover, the growth in [7] was 108%; in experiment [8], -16.6% (active); in [9], 107%; in [10], 103%; in experiment [11], 110%; in [12] it was 96.1%. The growth was 89.7% in experiment [13]; 108% in [14]; 97.1% in experiment [15]; 83.6% in experiment [16]; 89.2% in experiment [17]; 109% in [18].
Take `CCC1CN2C(=N1)c1ccccc1-c1cc(Cl)ccc12` (stereo not drawn): the growth in [1] is 17.4%; in experiment [2], 2.32% (active); in experiment [3], -4.57% (active); in [4], 47.9%; in [5], 25%; in [6] it was 12%. Moreover, the growth in experiment [7] is 17%; in experiment [8] it was -28.8% (active); in [9], 21.7%; in [10], 18.3%; in experiment [11], 5.27% (active); in [12], 42.6%. Moreover, the growth is 26.2% in experiment [13]; 14.8% in experiment [19]; 21.6% in [14]; -5.14% (active) in experiment [15]; 3.38% (active) in [16]; 2.76% (active) in experiment [17]. Moreover, in experiment [18], the growth was 70.7%.
Consider `COc1ccc(-c2c(NC(=O)Nc3ccc(Cl)c(C(F)(F)F)c3)cnn2-c2ccc(S(N)(=O)=O)cc2)cc1`, for which the growth in experiment [1] is 53.5%; in experiment [2] it was 11.7%; in experiment [3], 34.2%; in experiment [4] it was 52.7%; in experiment [5] it was 37.5%; in [6] it was 38.6%. Moreover, the growth in experiment [7] is 35.2%; in experiment [8] it was 34.9%; in [9] it was 14.7%; in [10] it was 68.3%; in experiment [11], 24.8%; in experiment [12], 65.7%. Moreover, the growth in experiment [13] is 21.5%; in experiment [19], 15.6%; in experiment [14], 9.52% (active); in experiment [15], 27%; in experiment [16] it was 41.2%; in experiment [17], 37.6%. Also, in experiment [18], the growth is 42.2%.
With `COc1ccc(/C=C2\CS(=O)(=O)C/C(=C\c3ccc(OC)cc3)C2=O)cc1`, the growth in [1] is -44.2% (active); in experiment [2], -15.4% (active); in [3] it was -23% (active); in [4], 8.06% (active); in experiment [5], -24.7% (active); in experiment [6], -14.4% (active). In addition, the growth in experiment [7] is -54.6% (active); in experiment [8], -80.5% (active); in [9] it was -78.1% (active); in experiment [10] it was 2.14% (active); in experiment [12], 60.2%; in experiment [13], 3.69% (active). Moreover, the growth in experiment [19] is -3.78% (active); in [14], -33.5% (active); in experiment [15] it was -91.5% (active); in experiment [16] it was -64.1% (active); in [17], -26.7% (active); in experiment [18], -23.4% (active).
For the compound `O=C1CN(CCN2CC(=O)NC(=O)C2)CC(=O)N1`, the growth in experiment [1] is 90.7%; in experiment [2], 106%; in [3], 94.5%; in experiment [4], 102%; in experiment [5], 108%; in [6], 85.9%. Also, the growth in [7] is 118%; in experiment [8], 104%; in experiment [9] it was 94.8%; in [10], 114%; in experiment [11] it was 110%; in experiment [12], 76.1%. For the same compound, the growth in experiment [13] was 99%; in experiment [19] it was 100%; in experiment [15], 87%; in [16], 86.5%; in experiment [17], 93.7%; in experiment [18] it was 121%.
For the compound `O=C(Nc1ccccc1F)Nc1ccccc1Cl`, the growth in experiment [1] was 103%; in [2], 55.8%; in experiment [3] it was 74%; in experiment [4], 85.8%; in [5], 91%; in experiment [6] it was 81.4%. For the same compound, the growth in experiment [7] was 91%; in experiment [8], 96.1%; in [9], 100%; in experiment [10], 106%; in experiment [11], 91%; in [12], 85.7%. The growth is 97.1% in experiment [13]; 92.3% in experiment [19]; 108% in experiment [14]; 84% in experiment [15]; 73.2% in experiment [16]; 93.3% in experiment [17]. In addition, the growth in [18] is 96.9%.
Turning to `COc1ccccc1C(OC(C)=O)OC(C)=O`, the growth in experiment [1] is 109%; in experiment [2], 95.6%; in experiment [3], 108%; in experiment [20], 111%; in [5], 98.8%; in experiment [6], 96.6%. Further, the growth in experiment [7] is 101%; in [8], 87.5%; in experiment [9] it was 98.3%; in experiment [10], 103%; in experiment [11], 88.5%; in experiment [12], 96.4%. Also, the growth is 113% in experiment [13]; 97.3% in [19]; 102% in experiment [14]; 101% in experiment [15]; 102% in experiment [16]; 92.9% in experiment [17]. Moreover, the growth in experiment [18] was 109%.
Regarding `CC1(C)N=C(N)N=C(N)N1c1cccc(CCCCc2ccccc2)c1`, the growth in [1] was 31.1%; in [2], -44.7% (active); in [3], -1.54% (active); in experiment [4], 45.4%; in experiment [5], 10.8%; in [6], 3.96% (active). Moreover, the growth in experiment [7] is 4.72% (active); in experiment [8], -34.8% (active); in experiment [9], 6.98% (active); in [10], 37.1%; in experiment [11], -5.08% (active); in [12] it was -5.66% (active). For the same compound, the growth is 17.2% in experiment [13]; 11.5% in experiment [19]; -30% (active) in experiment [14]; -9.07% (active) in [16]; 13.2% in experiment [17]; 42.6% in experiment [18].
